Measurements published in PubChem BioAssay AID651602 (The Scripps Research Institute Molecular Screening Center, 2012).
Out of some 360,000 compounds screened, about 950 (0.26%) were called active. The sample as a whole holds a higher share of actives than the screen did. Unmarked numbers belong to inactive results. Rule as the data show it: active = inhibition above about 11%; inactive = the rest.

assay: growth loss of phage-infected E. coli, primary screen, RecBCD inhibitor project, absorbance, with phage, HTS (AID 651602); details: at 11.9 µM, stronger effect = higher value

Row | SMILES | inhibition
1 | COc1ccc(N=Cc2c(O)n(C)c(=O)[nH]c2=O)cc1 | 0.79%
2 | Cc1ccc(-n2c(-c3ccc([N+](=O)[O-])cc3)nc3ccccc3c2=O)cc1 | 0.89%
3 | C/C(=N/O)c1ccc2ccc3ccccc3c2c1 | 1.01%
4 | O=[N+]([O-])c1cnc2ccc3ccccc3c2c1 | 18.9% (active)
5 | O=c1[nH]c(=O)n(-c2ccccc2)c(O)c1C=NC12CN3CN(CN(C3)C1)C2 | 1.36%
6 | N#CC1=C(N)Oc2c(c(=O)oc3ccccc23)C1c1ccccc1OC(=O)c1cccs1 (stereo not given) | 5.44%
7 | CCc1nnc(NS(=O)(=O)c2ccc(N=Cc3c(O)n(-c4ccccc4)c(=O)[nH]c3=O)cc2)s1 | 11.9% (active)
8 | Cc1cccc(-n2c(C)nc3cc(C(=O)N4CCC5(CC4)OCCO5)ccc32)c1 | 4.97%
9 | COC(=O)C1=C(c2ccc(OCc3ccccc3)cc2)C[C@@H]2CC[C@H]1N2C(=O)NCc1cccc(F)c1 | 4.61%
10 | CCC1(C)CC(CCNCc2ccc(N(C)C)cc2)(c2ccc(F)cc2)CCO1 (stereo not given) | 4.38%
